31 molecules from PubChem BioAssay (NCATS) can be followed below.

Structures are written as SMILES. Results filed as inconclusive are left out. Calls of active or inactive are those of the source. The call rests on the fitted dose curve; in most records, active means well fitted cell-killing curve with a large enough effect; inconclusive means small, poorly fitted or top-dose-only effect, or effect the other way; inactive means no such curve, though single readings can be large or run the other way.
Potency means the concentration at half of the fitted maximal effect.

One assay can be described thus: Quantitative High-Throughput drug screen in 47 multiple myeloma cell lines against the NCATS MIPE library collection: LP1_DSMZ cell viability assay (AID 1918982). Further: nearly all actives have a fitted effect of over 35% in size. As to conditions: LP1 myeloma viability, CellTiter-Glo ATP luminescence, 48 h; series mostly up to 45.8 µM. The method in brief: (§1)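 qHTS format: cells plated (500/well), pin-dosed with MIPE 4.0 compounds, kept 48 h at 37 °C. Readout was CellTiter-Glo luminescence, median RLU.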
With `O=C1c2ccccc2-[n+]2ccc3c([nH]c4ccccc43)c21`, the Potency is 2.35 µM (active).

As to `CC[C@]1(O)C[C@@H]2CN(CCc3c([nH]c4ccccc34)[C@@](C(=O)OC)(c3cc4c(cc3OC)N(C=O)[C@@H]3C45CCN4CC=C[C@](CC)([C@H]45)[C@@H](OC(C)=O)[C@]3(O)C(=O)OC)C2)C1` (some centres undefined), the Potency was 20.9 µM (active). Still for that read-out and setting: the same measure for `O=C(Nc1cccc(Br)c1)c1cccc(S(=O)(=O)N2CCCCCC2)c1`: 10.5 µM (active); for `COC[C@@H](c1ccc(C(F)(F)F)cc1)N1CCN(C2(C)CCN(C(=O)c3c(C)ncnc3C)CC2)C[C@H]1C`: “inactive”. For `O=c1c(-c2ccc(O)cc2)coc2cc(O)ccc12`, the Potency entry was “inactive”. In the case of `O=C1NC(=O)C(=Cc2cccc(C(F)(F)F)c2)S1`, the Potency result was “inactive”. Regarding `CC(=O)OC1C(C)OC(Oc2c(-c3ccc(O)cc3)oc3cc(O)cc(O)c3c2=O)C(O)C1OC(C)=O` (centres undefined), the Potency result is “inactive”. Still for that read-out and setting: the same measure for `CCN(CC)CCOc1ccc(C(=C(Cl)c2ccccc2)c2ccccc2)cc1`: “inactive”; for `O=C1NC(=O)C(=Cc2ccc3c(c2)OC(F)(F)O3)S1`: 18.7 µM (active); for `C[C@H]1[C@H](NC(=O)C(=NOC(C)(C)C(=O)O)c2csc(N)n2)C(=O)N1S(=O)(=O)O`: “inactive”.

As to `O=c1cc(CN2CCOCC2)occ1OCCCCCSc1ccnc2cc(C(F)(F)F)ccc12`, the Potency is 18.7 µM (active). `C[C@@H]1CCN(C(=O)CC#N)C[C@H]1N(C)c1ncnc2[nH]ccc12`: the Potency entry was “inactive”. As for `C[C@H](NC(=O)C(=O)Nc1ccccc1C(C)(C)C)C(=O)N[C@@H](CC(=O)O)C(=O)COc1c(F)c(F)cc(F)c1F`, the Potency was 9.35 µM (active). `CC(C)OC(=O)CCCC=CC[C@@H]1[C@H](C=C[C@@H](O)COc2cccc(C(F)(F)F)c2)[C@H](O)C[C@@H]1O`: the Potency was 14.8 µM (active). Regarding `Clc1ccc(-c2nc3sccn3c2C=NOCc2ccc(Cl)c(Cl)c2)cc1`, the Potency entry was “inactive”.

Take `C[C@H](NC(=O)c1sccc1OCc1ccc(Cl)cc1)c1ccccc1`: the Potency was 16.6 µM (active).

As for `NC(=O)c1cnc(-c2ccc(C3(N)CCC3)cc2)c(-c2ccccc2)c1`, the Potency was 2.64 µM (active). On the same count and under the same terms, the same measure for `CCc1ccc(OCc2ccccc2C(=O)Nc2ccc3nc(C)cc(N)c3c2)cc1`: 8.33 µM (active).

The next assay is described as follows: Quantitative High-Throughput drug screen in 47 multiple myeloma cell lines against the NCATS MIPE library collection: KMS28PE_JCRB cell viability assay (AID 1918983). Further: nearly all actives have a fitted effect of over 35% in size. As to conditions: KMS28PE multiple myeloma viability, CellTiter-Glo ATP, 48 h; series mostly up to 45.8 µM. A digest of the protocol: as §1
Consider `O=C1c2ccccc2-[n+]2ccc3c([nH]c4ccccc43)c21`, for which the Potency is 2.35 µM (active). Regarding `COC[C@@H](c1ccc(C(F)(F)F)cc1)N1CCN(C2(C)CCN(C(=O)c3c(C)ncnc3C)CC2)C[C@H]1C`, the Potency entry is “inactive”. In the case of `O=c1cc(N2CCOCC2)oc2c(-c3cccc4c3sc3ccccc34)cccc12`, the Potency was 14.8 µM (active). Still for that read-out and setting: the same measure for `CC(=O)OC1C(C)OC(Oc2c(-c3ccc(O)cc3)oc3cc(O)cc(O)c3c2=O)C(O)C1OC(C)=O` (centres undefined): “inactive”; for `CCN(CC)CCOc1ccc(C(=C(Cl)c2ccccc2)c2ccccc2)cc1`: “inactive”. As to `O=C1NC(=O)C(=Cc2ccc3c(c2)OC(F)(F)O3)S1`, the Potency entry is “inactive”.

Regarding `O=c1cc(CN2CCOCC2)occ1OCCCCCSc1ccnc2cc(C(F)(F)F)ccc12`, the Potency was 2.64 µM (active). As for `Oc1ccc(C2CCN(c3ccnc4ccccc34)CC2)cc1O`, the Potency was 16.6 µM (active).

As to `CN(C)C1CCN(C(=O)c2ccc(NC(=O)Nc3nc(N4CCOCC4)nc(N4CCOCC4)n3)cc2)CC1`, the Potency was 0.0132 µM (active). For the molecule `CC(C)OC(=O)CCCC=CC[C@@H]1[C@H](C=C[C@@H](O)COc2cccc(C(F)(F)F)c2)[C@H](O)C[C@@H]1O`, the Potency was 20.9 µM (active). For the molecule `CC[C@@H]1C=C(C)C[C@H](C)C[C@H](OC)[C@H]2O[C@@](O)(C(=O)C(=O)N3CCCC[C@@H]3C(=O)O[C@H](C(C)=C[C@@H]3CC[C@H](Cl)[C@H](OC)C3)[C@H](C)[C@@H](O)CC1=O)[C@H](C)C[C@H]2OC`, the Potency was 16.6 µM (active).

As to `Oc1ccc(C2=Cc3ccc(O)cc3OC2)cc1`, the Potency was 18.7 µM (active).

As for `C[C@H](NC(=O)c1sccc1OCc1ccc(Cl)cc1)c1ccccc1`, the Potency was 16.6 µM (active).

Regarding `CCc1ccc(OCc2ccccc2C(=O)Nc2ccc3nc(C)cc(N)c3c2)cc1`, the Potency was 8.33 µM (active).

Another assay can be described thus: Quantitative High-Throughput drug screen in 47 multiple myeloma cell lines against the NCATS MIPE library collection: L363_DSMZ cell viability assay (AID 1918984). Further: nearly all actives have a fitted effect of over 40% in size. As to conditions: L363 myeloma viability, CellTiter-Glo ATP luminescence, 48 h; series mostly up to 45.8 µM. A digest of the protocol: as §1
In the case of `O=C1c2ccccc2-[n+]2ccc3c([nH]c4ccccc43)c21`, the Potency is 3.72 µM (active). On to `CC[C@]1(O)C[C@@H]2CN(CCc3c([nH]c4ccccc34)[C@@](C(=O)OC)(c3cc4c(cc3OC)N(C=O)[C@@H]3C45CCN4CC=C[C@](CC)([C@H]45)[C@@H](OC(C)=O)[C@]3(O)C(=O)OC)C2)C1` (some centres undefined), for which the Potency entry is “inactive”. In the case of `O=C(Nc1cccc(Br)c1)c1cccc(S(=O)(=O)N2CCCCCC2)c1`, the Potency is 13.2 µM (active). For `O=c1cc(N2CCOCC2)oc2c(-c3cccc4c3sc3ccccc34)cccc12`, the Potency was 8.33 µM (active). Turning to `O=c1cc(CN2CCOCC2)occ1OCCCCCSc1ccnc2cc(C(F)(F)F)ccc12`, the Potency was 16.6 µM (active). For the molecule `O=C1NC(=O)C(=Cc2ccc3nccnc3c2)S1`, the Potency was 0.115 µM (active). Take `COCCOc1nc(-c2ccc(Cl)c(Cl)c2)n(-c2ccc(NC(=O)CCl)cc2)n1`: the Potency is 8.33 µM (active). Take `CS(=O)(=O)N(Cc1ccco1)CC(O)Cn1c2ccccc2c2ccccc21` (centres undefined): the Potency result is “inactive”. In the case of `Oc1ccc(C2CCN(c3ccnc4ccccc34)CC2)cc1O`, the Potency was 18.7 µM (active).

Turning to `O=c1cc(-c2ccccc2)oc2cc(O)c(O)c(O)c12`, the Potency entry is “inactive”. Still for that read-out and setting: the same measure for `C[C@H](NC(=O)C(=O)Nc1ccccc1C(C)(C)C)C(=O)N[C@@H](CC(=O)O)C(=O)COc1c(F)c(F)cc(F)c1F`: 0.833 µM (active); for `O=C(NCc1ccncc1)C12C[C@H]3C[C@@H](C1)CC(c1ccc(Cl)cc1)(C3)C2`: 5.26 µM (active); for `CC[C@@H]1C=C(C)C[C@H](C)C[C@H](OC)[C@H]2O[C@@](O)(C(=O)C(=O)N3CCCC[C@@H]3C(=O)O[C@H](C(C)=C[C@@H]3CC[C@H](Cl)[C@H](OC)C3)[C@H](C)[C@@H](O)CC1=O)[C@H](C)C[C@H]2OC`: 10.5 µM (active). On the same count and under the same terms, the same measure for `CC(C)(C)Cn1c(N)nc2ccc(-c3[nH]c(C(C)(C)C)nc3-c3ccc(F)cc3)nc21`: “inactive”; for `O=C(O)[C@H]1O[C@H](Oc2cc3oc(-c4ccccc4)cc(=O)c3c(O)c2O)[C@H](O)[C@@H](O)[C@H]1O`: “inactive”. The same measure, in the same setting: the same measure for `NC(=O)c1cccc(-c2cc(Nc3ccc(OC(F)(F)F)cc3)ncn2)c1`: 8.33 µM (active); for `CCc1ccc(OCc2ccccc2C(=O)Nc2ccc3nc(C)cc(N)c3c2)cc1`: 1.18 µM (active).
